# High-throughput results deposited in PubChem by National Center for Advancing Translational Sciences (NCATS).
# In the library only some 2.9% were active in any assay of this set; here they are far more common.
# ALOX12 inh = ALOX12 (human) lipoxygenase inhibition. Potency, µM (series often up to 108 µM), without a hit: top-dose activity change, negative = inhibition, hits mostly inhibitors. AID 1671190. purified 12hLO, xylenol orange hydroperoxide absorbance. actives 1.1% (n = 580,000); further: potency means the concentration at half of the fitted maximal effect; on the % scale 0 is the no-effect control and ±100 the full control effect
#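 Purified human 12hLO (150 nM final) in 25 mM Hepes, 0.01% Triton X-100, pH 7.0 was preincubated 15 min at room temperature with compound. Then 40 uM arachidonic acid was added, 30 min. Hydroperoxide was read by Fe-XO absorbance ratio 573/405 nm.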
# Pol kappa inh = inhibitors of human DNA polymerase kappa; Q9UBT6; purified Pol kappa, fluorescent DNA synthesis assay, 10 min; AID 588579; actives 0.53% (n = 400,000); Potency, µM (titrated, usually from 107 µM), for inactives: at the highest dose activity, negative = inhibition, usual class: inhibitors; further: potency means the concentration at half of the fitted maximal effect; on the % scale 0 is the no-effect control and ±100 the full control effect
#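 Kinetic fluorescence screen: compound preincubated 15 min RT with 10 nM enzyme; 50 nM substrate (final) initiates; reads at 0/10 min.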
# PI5P4Ka inh = blocks human PI5P4K alpha kinase activity | PI5P4Kalpha enzyme, ADP-Glo luminescence, 60 min; hits give low values | actives 1.2% (n = 330,000) | max response, % | P48426; active means max response of -50% or lower; inconclusive means between -30% and -50%; inactive means -30% or higher; further: value at the top dose of about 77 µM; on the % scale 0 is the no-effect control and ±100 the full control effect
#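 Single end-point luminescence (ADP-Glo) quantified ADP from PI5P4Kalpha turnover; ATP 5 microM final, 1 h at RT, 0.1% CHAPS and 0.28 mM EGTA in HEPES pH 7.4.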
# POLI inh = blocks human DNA polymerase iota activity; Pol iota fluorescent replication assay, 10 min; Potency, µM (series often up to 115 µM), for the others: at the top dose activity, negative = inhibition, usual class: inhibitors; actives 1% (n = 390,000); further: potency means the concentration at half of the fitted maximal effect
#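 Fluorescent replication assay read twice, at 0 min and 10 min after adding 50 nM (final) substrate. Enzyme (10 nM) and compounds were first incubated 15 min at room temperature; enzyme-free buffer wells were negative controls.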
# POLB inh = DNA polymerase beta (human) inhibition; P06746; Pol beta primer extension/strand displacement, fluorescence kinetic; Potency, µM (titrated, usually from 114 µM), for inactives: top-dose activity change, negative = inhibition, usual class: inhibitors; actives 1.3% (n = 340,000); AID 485314; further: potency means the concentration at half of the fitted maximal effect; on the % scale 0 is the no-effect control and ±100 the full control effect
#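 Kinetic readout of DNA synthesis with strand displacement by Pol beta. Compound and 10 nM enzyme sit 15 min at room temperature; 50 nM substrate starts the reaction, read immediately and at 10 min.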
# Pol eta inh = blocks human DNA polymerase eta activity. recombinant Pol eta, fluorescent DNA replication assay. Potency, µM (series often up to 114 µM), inactives show at the top dose activity change, negative = inhibition, usual class: inhibitors. Q9Y253. AID 588591. actives 1.2% (n = 390,000); further: potency means the concentration at half of the fitted maximal effect; on the % scale 0 is the no-effect control and ±100 the full control effect
# Target sequence (Q9Y253 whole entry, looked up): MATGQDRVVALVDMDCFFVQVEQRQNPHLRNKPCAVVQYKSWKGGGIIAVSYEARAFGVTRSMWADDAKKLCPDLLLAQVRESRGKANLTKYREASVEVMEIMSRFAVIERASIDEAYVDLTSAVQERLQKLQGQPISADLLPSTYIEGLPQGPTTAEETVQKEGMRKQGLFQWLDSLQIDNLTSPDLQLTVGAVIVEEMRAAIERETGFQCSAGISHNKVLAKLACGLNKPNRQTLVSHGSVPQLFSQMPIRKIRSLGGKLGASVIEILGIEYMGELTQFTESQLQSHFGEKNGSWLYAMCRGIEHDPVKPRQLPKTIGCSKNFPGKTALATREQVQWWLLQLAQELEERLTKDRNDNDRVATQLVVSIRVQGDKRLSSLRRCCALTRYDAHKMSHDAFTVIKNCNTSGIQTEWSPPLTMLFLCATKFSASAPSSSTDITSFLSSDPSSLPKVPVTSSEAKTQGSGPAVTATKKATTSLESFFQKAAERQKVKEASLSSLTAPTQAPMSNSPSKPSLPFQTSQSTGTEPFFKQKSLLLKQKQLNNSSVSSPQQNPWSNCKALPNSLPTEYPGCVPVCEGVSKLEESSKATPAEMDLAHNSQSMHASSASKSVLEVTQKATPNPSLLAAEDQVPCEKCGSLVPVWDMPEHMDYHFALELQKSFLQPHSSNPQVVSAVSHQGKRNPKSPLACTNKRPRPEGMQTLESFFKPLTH
#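 Pol eta at 10 nM preincubated with compounds 15 min at room temperature; reaction started with fluorescent substrate (50 nM final) and read kinetically at 0 and 10 min.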
# The depositor's hits bear a star; ? = inconclusive; · = no result given; ! = not confirmed by another sample; [ ] = remark or other dose. Unless noted, the call rests on the fitted dose curve; in most records, active means well fitted inhibition curve with a large enough effect; inconclusive means small, poorly fitted or top-dose-only effect, or another doubt; inactive means no such curve, though single readings can be large or run the other way.
SMILES,ALOX12 inh,Pol kappa inh,PI5P4Ka inh,POLI inh,POLB inh,Pol eta inh
CN(C)C1(CNC(=O)Cc2cccs2)CCCCC1,9%,·,·,·,·,·
Nc1nccnc1C(=O)Nc1cccc(C#Cc2cccs2)c1,17%,·,·,·,·,·
CC(=O)Nc1cccc(NC(=S)Nc2cccc(Cl)c2C)c1,?,-14%,6,?,-2%,-3%
O=C1NC2=C(CCc3ccccc32)C(c2ccc(Br)cc2)N1 (centres undefined),?,-10%,-10,?,0%,-11%
O=C(O)CCC(=O)Nc1ccccc1N1CCOCC1,370%,0%,0,11%,0%,-4%
Fc1ccc(N/N=C2/CCSc3sccc32)c(F)c1,35µM*,-3%,-20,166%,9%,-25%
Cc1[nH]c2c(C)cccc2c1CC(=O)O,-23%,-11%,8,72%,27%,-16%
N#Cc1ccc(C(=O)NCc2ccc3c(c2)CCN3C(=O)c2ccc(F)cc2)cc1,5%,-5%[60.1 µM],·,18%,-1%,-23%
CCc1nnc(NS(=O)(=O)c2ccc(NC(=S)NC(=O)/C=C/c3ccccc3)cc2)s1,22µM*,-21%,?,?,-9%,71µM*
O=C(NC1CCCCC1)N1Cc2[nH]cnc2C[C@H]1c1nc(-c2ccncc2)no1,13µM*,·,·,·,·,·
CCc1ccc(C(=O)NNc2ccc(C)c(Cl)c2)cc1,16µM*,-8%,-4,14%,-2%,-3%
Cc1cc(Nc2ccccc2Cl)c2ccccc2n1,288%,1%,-1,3%,·,7%
O=C(CCCCCNC(=O)c1ccccc1Br)N=Nc1c(O)[nH]c2ccccc12,-15%,-17%,-7,79µM*,2%,-7%
COc1ccc(OC)c(/C=N/OCc2c(Cl)cccc2Cl)c1,3%,·,·,·,·,·
O=C(N/N=C1/CCc2ccccc21)C1CC1,5%,6%,-7,45%,27%,-5%
S=C(N/N=C1\CCc2ccccc21)NC1CCCCC1,45µM*,-16%,3,33%,4%,-6%
Cc1ccc(C(=O)OCc2nc3ccsc3c(=O)[nH]2)o1,2%,-14%,1,?,·,20%
Nc1ccc2nc(-c3cccc(-c4nc5ccc(N)cc5[nH]4)c3)[nH]c2c1,4%,35µM*,-16,?,?,?
COc1cc(NC(=O)c2ccc(N3CC4CC(C3)[C@H]3CCCC(=O)N3C4)nc2)cc(OC)c1 (some centres undefined),35%,·,·,·,·,·
CCOC(=O)c1cc2c(=O)n3ccccc3nc2n(Cc2ccco2)c1=NC(=O)c1ccccc1OCC,-18%,-4%,-10,?,1%,-8%
CC(OC(=O)c1cc2ccccc2[nH]1)C(=O)NC1CC1 (centres undefined),-23%,·,·,·,·,·
CC1CN(C2=Nc3cccc4cccc2c34)CC(C)O1 (centres undefined),-1%,12%,15,25µM*,19%,-7%
Cc1cccc([C@H]2[C@@H]3C=CCC[C@@H]3C(=O)N2Cc2ccccc2)c1,28µM*,?,4,52%,·,-25%
O=C(NC1CCCC1)N1c2ccccc2CC1c1noc(C2CCOCC2)n1 (centres undefined),60%,·,·,·,·,·
Cc1cc(Cl)ccc1OC(C)C(=O)Nc1ccc(C(=O)Nc2ccccc2C(=O)O)cc1 (centres undefined),50µM*,-16%,?,?,79µM*,-27%
SMILES,ALOX12 inh,Pol kappa inh,PI5P4Ka inh,POLI inh,POLB inh,Pol eta inh
O=c1cc(CSc2ccc(Cl)cc2)[nH]c2[nH]n(-c3ccccc3)c(=O)c12,40µM*,?,?,?,40µM*,-16%
CC(N)(Cc1ccc(O)c(O)c1)C(=O)O (centres undefined),·,?,·,?,5.6µM*,-3%[57.1 µM]
CC(O)c1ccc(-c2ccc(CNC3CCCC3)o2)cc1 (centres undefined),-35%,·,·,·,·,·
O=c1c(-c2cccs2)nc2cnc(N3CCNCC3)nc2n1Cc1cccs1,?,32µM*,·,·,·,·
Cc1cc(S(=O)(=O)Nc2ccc(O)c(Sc3nc4ccccc4s3)c2)ccc1Cl,?,-8%,·,-6%,5%,-11%
Nc1ccccc1OCc1cccnc1,-3%,·,·,·,·,·
Cc1ccc(-c2cc(C(=O)NC3=NCCS3)c3cc(Br)ccc3n2)o1,·,·,·,·,79µM*,·
CCc1ccc(/C=C2/SC(=S)N(CCCC(=O)Nc3cccc(C(=O)O)c3)C2=O)cc1,?,·,-4,·,·,?
COc1ccccc1-c1ccc(Nc2ccc(C(=O)N3CCOCC3)cc2)nn1,-45%,-2%,5,-1%,-9%,-17%
O=C1NCc2ccccc2CC12CCN(Cc1ccc(O)cc1)C2 (centres undefined),2%,·,·,·,·,·
c1cncc(-c2cncnc2NC2CCNCC2)c1,7.9µM*,-7%[60.1 µM],·,·,·,·
C=CCOc1ccc(NC(=O)c2ccccc2)cc1,-1%,·,·,·,·,·
CCc1ccc2oc(C(=O)Nc3ccc(S(=O)(=O)Nc4cc(C)nc(C)n4)cc3)cc(=O)c2c1,18µM*,·,·,·,·,·
C/C(=N\Nc1c(F)c(F)c(Br)c(F)c1F)c1ccncc1,77%,0%,20,117%,-2%,-21%
CCCCn1c2ccccc2c2nnc(SCC(=O)Nc3ccc(NC(C)=O)cc3)nc21,?,-1%,·,-11%,14µM*,-5%
CCC(Sc1ncc(S(=O)(=O)c2ccc(C)cc2)c(=O)[nH]1)C(=O)Nc1cc(C)ccc1C (centres undefined),?,-4%,·,?,25µM*,-5%
Cc1c(/C=C(/C#N)c2ccccn2)cc(C#N)n1C,35µM*,·,·,·,·,·
Cc1ccc(N2NC3(CCCCCC3)NC2=S)cc1,1µM*,·,·,·,·,·
CCCCN(CC)CCNC(=O)Cn1c(C)c(C(=O)OCC)c(C)c1-c1ccccc1,1%,·,·,·,·,·
COC(=O)c1cc(-c2ccc(C)o2)nc2ccccc12,6.3µM*,?,?,?,?,?
COc1ccc(-[n+]2c(C)cc(/C=C3\Sc4ccccc4N3C)cc2C)cc1,?,-5%[60.1 µM],-6,24%,35µM*,-19%
COCCNC(=S)NC(=O)c1ccc(C(C)(C)C)cc1,13µM*,1%,6,9%,0%,-12%
COc1ccccc1CCNC(=O)CSc1ccc(-c2ccco2)nn1,11%,-23%,?,?,16µM*,-16%
COc1ccc(-c2c3c(=O)n(C)c(=O)n(C)c3c3n2-c2ccccc2NC3c2ccccc2OC)cc1 (centres undefined),15%,1%,·,-13%,2%,6%
CN(C)c1ccc(C(=O)N/N=C/c2ccc(Br)s2)cc1,20µM*,·,·,·,·,·
Cc1ccc(C2Cn3nnc(C(=O)N4CCN(C(=O)c5cccc(N(C)C)c5)CC4)c3CO2)cc1 (centres undefined),11%,·,·,·,·,·
Oc1ccc(F)c2cccnc12,-29%,2%,?,90%,15%,-13%
